CYP2C19 inhib: blockers of cytochrome P450 2C19 activity – biochemical, luminescence, ADME assay, primary screen; P33261; CYP2C19 Supersomes, luciferin-H EGE luminescence, 30 min; actives 21% (n = 96,000); AID 778, 2007; inhibition, % at 5 µM;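 active = CYP2C19 inhibition above a set limit at 5 µM in the primary screen, cut at about 50% in these data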;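 also: plate controls were negative control wells for no effect and 2.5 mM tranylcypromine positive control for full effect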
CYP2C9 act: human CYP2C9 activators, primary screen, biochemical, luminescence. recombinant CYP2C9, luciferin-H conversion; stronger effect = higher value; factor 1 = untreated enzyme, 0 = blocked. activation factor at 5 µM. actives 1.4% (n = 96,000);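 active = activation factor of 2 or more for CYP2C9 at a 5 µM dose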;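 also: 0 = sulfaphenazole-blocked wells and 1 = vehicle-only wells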
Target sequence (P11712 whole entry, looked up): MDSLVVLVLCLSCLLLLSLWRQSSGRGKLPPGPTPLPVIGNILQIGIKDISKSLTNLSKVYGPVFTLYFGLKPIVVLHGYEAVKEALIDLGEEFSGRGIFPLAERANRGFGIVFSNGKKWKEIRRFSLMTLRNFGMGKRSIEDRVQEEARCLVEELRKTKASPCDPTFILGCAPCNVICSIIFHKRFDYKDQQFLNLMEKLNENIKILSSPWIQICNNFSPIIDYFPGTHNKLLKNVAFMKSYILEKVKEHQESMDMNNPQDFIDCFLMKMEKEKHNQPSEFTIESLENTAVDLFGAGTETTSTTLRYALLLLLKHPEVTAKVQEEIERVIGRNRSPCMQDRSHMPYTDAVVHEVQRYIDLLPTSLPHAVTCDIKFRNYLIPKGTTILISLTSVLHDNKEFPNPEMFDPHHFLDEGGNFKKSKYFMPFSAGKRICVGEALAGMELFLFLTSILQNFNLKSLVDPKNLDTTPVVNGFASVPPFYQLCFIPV
PLAP activator: PLAP enzyme activators, biochemical, luminescence, HTS; Alkaline phosphatase, placental type (Homo sapiens), P05187; purified PLAP enzyme, luminescent substrate read-out; stronger effect = higher value; activation fold at 20 µM; actives 1.2% (n = 96,000); in the data active = activation fold above about 2
CYP2C19 act: human CYP2C19 activators, primary screen, biochemical, luminescence. activation factor at 5 µM. Cytochrome P450 2C19 (Homo sapiens), P33261. recombinant CYP2C19, luciferin-H EGE luminescence; stronger effect = higher value; 0 = fully inhibited enzyme, 1 = untreated enzyme. 96,000 tested, under 10 active;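 active = activation factor of at least 2 at 5 µM in the primary screen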;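 also: 0 = wells with 2.5 mM tranylcypromine and 1 = vehicle-only wells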
CYP2C9 inhib: blockers of cytochrome P450 2C9 activity – biochemical, luminescence, ADME assay, primary screen. P11712. CYP2C9 Supersomes, luciferin-H conversion. inhibition, % at 5 µM. actives 20% (n = 96,000). AID 777, 2007;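 active = blocking of liver enzyme CYP2C9 beyond about 50% at 5 µM, limit read from the data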
* hit, by the source's call. Sampled rows, rich in hits. Any-hit rate of the full collection: about 31%.

SMILES	CYP2C19 inhib	CYP2C9 act	PLAP activator	CYP2C19 act	CYP2C9 inhib
O=C(O)CSc1nnc(CNc2cccc(C(F)(F)F)c2)n1Cc1ccco1	-24	1.2	1.4	1.2	-25
COc1ccc2c(c1)C(C1=C(O)CC(C)(C)CC1=O)C1=C(CC(C)(C)CC1=O)O2 (stereo unspecified)	28	0.7	1	0.7	31
COc1ccc(CCC(C)NC2C3CC4CC(C3)CC2C4)cc1 (stereo unspecified)	6	1	1.1	0.9	1
CCOC(=O)c1c(C)[nH]c(C(=O)Cn2nnc(-c3ccccc3)n2)c1C	59*	0.5	0.9	0.4	48
COC(=O)c1c(C)oc2ccc(N(C(=O)c3ccncc3)S(=O)(=O)c3ccccc3)cc12	91*	0.2	1.4	0.1	77*
O=C(Nc1cccc(-c2nnc(-c3ccccc3)o2)c1)c1ccc(Br)o1	33	0.3	0.9	0.7	69*
CCc1c(C(C)S(=O)(=O)c2ccc(C)cc2)[nH]c(=O)n1-c1ccc(OC(F)(F)F)cc1 (stereo unspecified)	16	1	0.9	0.8	4
Cc1nc2c(C(=O)NCc3ccc4c(c3)OCO4)cnn2c(C)c1Cc1ccc(F)cc1Cl	59*	0.1	1.3	0.4	86*
CCOC(=O)c1nc(-c2ccccc2)oc1N(C)C	-10	1.2	1	1.1	-23
COc1ccc(C(C)=O)cc1CN1C(=O)C(C)N(c2ccc(C)cc2)C1=O (stereo unspecified)	82*	0.2	1.6	0.2	84*
Cc1cccc(Cn2c(N(C)Cc3ccccc3)nc3c2c(=O)[nH]c(=O)n3C)c1	26	0.7	1	0.7	26
COc1ccc(CN=C2Nc3ccccc3CS2)cc1	42	0.8	1	0.6	20
CCOC(=O)CSc1nnc(CNC(=O)c2cccs2)n1CCc1ccccc1	36	0.9	1.1	0.6	14
CCCOc1ccccc1NC(=O)/C=C/C(N)=O	2	1.1	1	1	-14
CCN(CC)CCNC(=O)C12CC3CC(C)(CC(C)(C3)C1)C2	1	1	2.1*	1	4
CCOC(=O)N1CCC(NC(=O)c2cc3c(C)nc4ccccc4c3o2)CC1	40	0.4	1.6	0.6	61*
Cc1ccc(CS(=O)(=O)CCC(=O)NCCN2CCCC2)cc1	-6	0.8	1.1	1.1	16
O=C(COC(=O)CCc1c[nH]c(=O)[nH]1)Nc1cccc(Cl)c1	2	0.9	1.4	1	10
C=CCOn1c(=O)c(=O)n(OCc2ccccc2)c2ccccc21	97*	1	0.9	0	-4
Cc1nc(-c2ccc(O)c(O)c2)cs1	0	1.1	0.6	1	-9
c1ccc(-c2nnc(CSc3nnc(-c4ccncc4)n3Cc3ccco3)o2)cc1	67*	0.3	1.2	0.3	71*
CCCCc1cc(=O)oc2cc(C)c(CN3CCCC3)c(O)c12	50	0.4	1.3	0.5	58*
C/C(=C\C(=O)O)C12CC3CC(CC(C3)C1)C2	-5	0.9	1.3	1.1	10
Cc1occc1-c1nnc(SCC(=O)Nc2ccc3c(c2)OCO3)n1CC1CCCO1 (stereo unspecified)	48	0.4	1.4	0.5	60*
CCOC(=O)c1ccc(NC(=O)CCS(=O)(=O)c2ccc(Br)s2)cc1	29	0.5	1.2	0.7	51*
SMILES	CYP2C19 inhib	CYP2C9 act	PLAP activator	CYP2C19 act	CYP2C9 inhib
COc1ccc(-n2c(Cc3cccn3C)nnc2SCC(=O)Nc2ccc(Cl)cc2)cc1	37	0.1	1.3	0.6	85*
CN(C)c1ccc(/C=C/c2nc3ccccc3s2)cc1	38	1.2	1	0.6	-17
CC(=O)Nc1cc2c(cc1NC(=O)Cn1nc(-c3ccc4c(c3)OCCO4)ccc1=O)OCCO2	55*	0.6	1.3	0.4	39
Cc1ccc2nc(N3CCN(Cc4ccc(F)cc4)C3=O)c(C)cc2c1	26	1	0.9	0.7	-3
CCCCN(CC)C(=O)c1n[nH]c(=O)c2ccccc12	-25	0.7	1	1.3	26
Cc1ccc(F)cc1NC(=O)Cc1ncc(C(F)(F)F)cc1Cl	51*	0.9	0.9	0.5	7
Cc1nn2c(-n3ccnc3C)c3c(nc2c1-c1ccccc1)CCC3	90*	0.4	1.5	0.1	62*
CCCCN(C)C(=O)c1oc2ccc(S(=O)(=O)N3CCCCCC3)cc2c1C	30	0.4	1.2	0.7	56*
O=C(Nc1ccccc1)OC(CN1CCCCC1)C(F)(F)F (stereo unspecified)	43	0.8	0.9	0.6	23
